Among the data in PubChem BioAssay (NCI) are growth values, retold here.

Among the test systems are SR leukemia; RPMI-8226 leukemia; OVCAR-8 ovarian; OVCAR-5 ovarian; OVCAR-4 ovarian; SK-OV-3 ovarian; IGROV1 ovarian; OVCAR-3 ovarian; HS 578T breast; NCI/ADR-RES ovarian; T-47D breast; BT-549 breast; MDA-MB-435 melanoma; SW-620 colon; MCF7 breast; HCC-2998 colon; KM12 colon; MDA-MB-468 breast; HCT-116 colon.
Test in all cases: NCI-60 one-dose screen, 48 h (100 = growth as untreated, 0 = no growth, -100 = all killed)
Conditions in all cases: 10 µM unless noted

About 83,000 compounds went through this panel and 20% of them were active in at least one assay; those are over-represented in the sample as a whole.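 Treatment: one concentration, 48 hours, 96-well format. Scoring: percent growth, with anything below 10 considered active.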 A number with no mark means an inactive call. The source made the active and inactive calls.

Consider `O=C1CCCc2cc(OCC(=O)N3CCCCC3)ccc2N1`, for which the growth with SR leukemia was 104%; in the assay on RPMI-8226 leukemia, 101%; with OVCAR-8 ovarian, 104%; in the assay on OVCAR-5 ovarian it was 123%; with OVCAR-4 ovarian, 103%; with SK-OV-3 ovarian, 111%. The growth is 121% with IGROV1 ovarian; 110% in the assay with OVCAR-3 ovarian; 105% in the assay with HS 578T breast; 109% in the assay with NCI/ADR-RES ovarian; 108% with T-47D breast; 126% in the assay on BT-549 breast. The growth with MDA-MB-435 melanoma is 108%; in the assay with SW-620 colon it was 106%; in the assay on MCF7 breast, 94%; in the assay with HCC-2998 colon, 122%; in the assay with KM12 colon, 108%; in the assay with MDA-MB-468 breast it was 107%.
Take `Cc1cc2c(cc1Cl)C(=O)/C(=C/c1ccc(F)cc1)O2`: the growth is 89.1% in the assay with SR leukemia; 97.2% with RPMI-8226 leukemia; 97.5% in the assay with OVCAR-8 ovarian; 106% with OVCAR-5 ovarian; 90.9% with OVCAR-4 ovarian; 100% in the assay with SK-OV-3 ovarian. Also, the growth in the assay on IGROV1 ovarian was 20.9%; in the assay with OVCAR-3 ovarian, 124%; with HS 578T breast, 97.1%; in the assay on NCI/ADR-RES ovarian it was 93.3%; in the assay on T-47D breast it was 69.1%; with BT-549 breast it was 85%. Also, the growth was 106% in the assay with MDA-MB-435 melanoma; 111% in the assay on SW-620 colon; 37.9% in the assay with MCF7 breast; 73.5% with HCT-116 colon; 117% with HCC-2998 colon; 92.7% with KM12 colon. Besides, the growth with MDA-MB-468 breast is 91.1%.
Consider `COc1ccc(C2=NN(c3ccccc3)C(c3ccc(OC)c(OCc4ccccc4)c3)C2)cc1OC` (stereo not drawn), for which the growth in the assay with SR leukemia is 104%; in the assay on RPMI-8226 leukemia it was 107%; in the assay on OVCAR-8 ovarian, 96.3%; in the assay on OVCAR-5 ovarian, 110%; with OVCAR-4 ovarian, 89.8%; with SK-OV-3 ovarian it was 93.4%. Further, the growth in the assay on IGROV1 ovarian was 84.1%; in the assay with OVCAR-3 ovarian, 106%; in the assay with HS 578T breast it was 97.7%; in the assay with NCI/ADR-RES ovarian, 103%; in the assay on T-47D breast, 84.4%; in the assay on BT-549 breast, 107%. The growth is 97.2% in the assay with MDA-MB-435 melanoma; 101% with SW-620 colon; 84.9% in the assay on MCF7 breast; 107% in the assay with HCC-2998 colon; 97.7% in the assay on KM12 colon; 101% in the assay with MDA-MB-468 breast.
In the case of `O=C(Cn1c(/C=C/c2ccccc2)nc2ccccc2c1=O)Nc1ccccc1`, the growth with SR leukemia is 80.3%; in the assay on RPMI-8226 leukemia, 90.2%; with OVCAR-8 ovarian, 44.4%; with OVCAR-5 ovarian, 96.1%; with OVCAR-4 ovarian, -0.268% (active); in the assay on SK-OV-3 ovarian it was 61.4%. The growth in the assay on IGROV1 ovarian was 107%; with OVCAR-3 ovarian, 78.3%; in the assay on HS 578T breast it was 82.5%; in the assay on NCI/ADR-RES ovarian, 57.9%; in the assay on T-47D breast it was -11.3% (active); with BT-549 breast it was 91.3%. Besides, the growth is 105% with MDA-MB-435 melanoma; 75.9% with SW-620 colon; 44.6% in the assay with HCT-116 colon; 95.2% in the assay on HCC-2998 colon; 101% in the assay on KM12 colon; 61.8% in the assay on MDA-MB-468 breast.
As to `Cn1cc(-c2cc(N)n3nc(-c4cn(C)c5ncccc45)cc3n2)c2cccnc21`, the growth with SR leukemia was 51.1%; with RPMI-8226 leukemia it was 54.3%; in the assay with OVCAR-8 ovarian, 61.3%; in the assay with OVCAR-5 ovarian, 92.8%; in the assay on OVCAR-4 ovarian, 71.4%; with SK-OV-3 ovarian, 99.8%. For the same compound, the growth was 98% in the assay with IGROV1 ovarian; 96.7% in the assay with OVCAR-3 ovarian; 89.2% in the assay with HS 578T breast; 68.6% in the assay with NCI/ADR-RES ovarian; 89% in the assay with T-47D breast; 62.5% in the assay with BT-549 breast. For the same compound, the growth was 92.9% in the assay on MDA-MB-435 melanoma; 71.7% with SW-620 colon; 62.7% in the assay on HCT-116 colon; -55.5% (active) with HCC-2998 colon; 87.8% with KM12 colon; 45% in the assay on MDA-MB-468 breast.
Take `Cc1sc2c(c1C)C(c1ccc(Cl)cc1)=N[C@@H](CC(=O)NCCCCCNC(=O)COc1ccc(C3CCC(=O)NC3=O)cc1)c1nnc(C)n1-2` (stereo partly drawn): the growth is 37.5% in the assay on SR leukemia; -3.88% (active) in the assay on RPMI-8226 leukemia; 16.2% in the assay on OVCAR-8 ovarian; 27.8% in the assay with OVCAR-5 ovarian; 22.8% in the assay on OVCAR-4 ovarian; -16.9% (active) with SK-OV-3 ovarian. For the same compound, the growth in the assay with IGROV1 ovarian is 21.8%; in the assay on OVCAR-3 ovarian, 44.7%; in the assay on HS 578T breast it was 25%; in the assay with NCI/ADR-RES ovarian, 97.3%; in the assay on T-47D breast, -10.6% (active); in the assay on BT-549 breast, -0.134% (active). In addition, the growth in the assay with MDA-MB-435 melanoma was 20.3%; in the assay on SW-620 colon, 23.1%; with HCT-116 colon it was 20%; with HCC-2998 colon it was -10.8% (active); in the assay with KM12 colon, 13.9%; in the assay with MDA-MB-468 breast it was -20.8% (active).
As for `COc1ccc(NC(=O)Nc2ccc(OCc3ccc(F)cc3)cc2)cc1`, the growth is 78.7% in the assay on SR leukemia; 88.7% with RPMI-8226 leukemia; 40.2% in the assay with OVCAR-8 ovarian; 72.9% in the assay on OVCAR-5 ovarian; 20% in the assay on OVCAR-4 ovarian; 76.2% in the assay on SK-OV-3 ovarian. Moreover, the growth with IGROV1 ovarian was 78.1%; in the assay with OVCAR-3 ovarian it was 58.5%; in the assay on HS 578T breast, 29.4%; with NCI/ADR-RES ovarian it was 51.2%; with T-47D breast it was 84.7%; in the assay on BT-549 breast it was 84.9%. The growth with MDA-MB-435 melanoma is 83%; in the assay with SW-620 colon, 73.6%; with MCF7 breast, 57.6%; in the assay with HCT-116 colon it was 58.1%; in the assay with HCC-2998 colon, 90.8%; in the assay on KM12 colon, 93.3%. In the assay with MDA-MB-468 breast, the growth was 77.5%.
